Results: PMC4552634, “A New Set of Chemical Starting Points with Plasmodium falciparum Transmission-Blocking Potential for Antimalarial Drug Discovery” (PLoS ONE, 2015)
Screen size: about 13,000 compounds; about 3,200 (25%) showed an effect of 50% or more. The list shows a part of the results.

Tested on: P. falciparum stage V gametocytes
Set-up: BacTiter-Glo ATP luminescence viability of purified stage V gametocytes in 384-well plates, per cent inhibition versus DMSO
Details: 48 h, 5 µM; inhibitor

Row | SMILES | % Inhibition
1 | CC(C)N1CCC(NC(=O)N2CCCN(c3ncnc4cc(-c5ccccc5)sc34)CC2)CC1 [TCMDC-134391] | 65.6%
2 | COc1ccc(Nc2ncc3c(-c4cccc(NC(=O)Cc5ccc(F)cc5)c4)c[nH]c3n2)cc1OC [TCMDC-135252] | -55.08%
3 | O=S(=O)(Nc1ccc(CCN2CCC(N3CCCCC3)CC2)cc1)c1cccc(C(F)(F)F)c1 [TCMDC-134090] | 84.05%
4 | Cc1cc(NC(=O)c2ccco2)ccc1OC1CCN(Cc2ccccc2)CC1 [TCMDC-133965] | 12.37%
5 | CC(C)C[C@@H](C(=O)Nc1ccc(Cc2ccc(NC(=O)[C@H](CC(C)C)N(C)C(=O)OC(C)(C)C)cc2)cc1)N(C)C(=O)OC(C)(C)C [TCMDC-131871] | 6.615%
6 | COc1cc2c(cc1C(F)(F)F)N(C(=O)Nc1cc(-c3ccncc3)cc(-c3cccnc3)c1)CC2 [TCMDC-139040] | -15.72%
7 | CN1CCN(c2ccc(Nc3ncc(C#N)c(Nc4ccccc4C(N)=O)n3)cc2)CC1 [TCMDC-134116] | -62.53%
8 | COc1ccc(CNC2CCN(C)CC2)cc1-c1ccc(S(=O)(=O)NC2CCC2)cc1 [TCMDC-132245] | 84.43%
9 | CC(=O)c1ccc(-c2ccccc2)s1 [TCMDC-123882] | -10.02%
10 | CN(c1ccc2c(c1)nc(Nc1cc(C(C)(C)C)on1)n2C)c1ccnc(Nc2ccc(CS(C)(=O)=O)cc2)n1 [TCMDC-141892] | -9.766%
11 | CC[C@H](NC(=O)c1c(CN2CCC(N3CCCCC3)CC2)c(-c2ccccc2)nc2cc(O)ccc12)c1ccccc1 [TCMDC-140381] | 13.93%
12 | N=C(N)c1cc(Cl)cc(NC(=O)Nc2cc(Cl)cc(C(=N)N)c2)c1 [TCMDC-124110] | -2.183%
13 | CNC(=S)NN=C(C)c1ccccn1 [TCMDC-123475] | 90.46%
14 | Cc1cc(O)cc2c(C3CCN(CC4CCC(NC(=O)/C=C/c5ccccc5Cl)CC4)CC3)c[nH]c12 (stereo not drawn) [TCMDC-139924] | -46.01%
15 | COCCN1CCC(N(Cc2ccc(-c3ccc(OC(F)(F)F)cc3)cc2)C(=O)Cn2c(CCc3cccc(F)c3F)cc(=O)c3ccccc32)CC1 [TCMDC-136001] | 86.7%
16 | O=C1COC2(CN1C1CCN(Cc3ccc(O)cc3Cl)C1)c1ccccc1-c1ccccc12 (stereo not shown) [TCMDC-136341] | 24.28%
17 | COc1cc(Cc2cnc(N)nc2N)ccc1OCc1csc(-c2ccc(Cl)cc2)n1 [TCMDC-138680] | 16.88%
18 | O=C(/C=C/c1ccc(Cl)c(Cl)c1)NCCCCCN1CCCC(CNC(=O)Nc2ccc(Oc3ccccc3)cc2)C1 (stereo not shown) [TCMDC-139522] | 54.61%
19 | Cc1ccc2c(Cc3cnc(N)nc3N)cc(C)c(N)c2n1 [TCMDC-137878] | -11.15%
20 | O=C(Nc1cc2cc(-c3ccc(CN4CCCCC4)cc3)ccc2n2cnnc12)NC1CCCC1 [TCMDC-136882] | 63.39%
21 | Cc1[nH]c(C)c(-c2ccc(Oc3ccc(Cl)cc3Cl)cc2)c(=O)c1Br [TCMDC-137533] | 62.65%
22 | Cc1cc(CN2CCC(N3CC(c4ccccc4)(c4ccccc4)OCC3=O)C2)ccc1O (stereo not shown) [TCMDC-136340] | -6.883%
23 | O=C(/C=C/c1ccc(Cl)c(Cl)c1)NCCCCCN1CCCC(C(=O)Nc2ccc(Cl)c(Cl)c2)C1 (stereo not drawn) [TCMDC-136126] | 74.26%
24 | CCCCC(CC)NC(=O)[C@H]1CNCCN1C(=O)CCCc1ccccc1 (stereo partly drawn) [TCMDC-141269] | -15.01%
25 | CC(=O)Nc1ccc(CN(Cc2ccc(F)cc2)Cc2ccc3c(c2)OCO3)cc1 [TCMDC-140255] | 12.12%

Row | SMILES | % Inhibition
26 | CNCCNCc1ccc(-c2cccc(-c3nc4ccc(F)cc4[nH]3)c2)cc1 [TCMDC-132836] | 79.45%
27 | CC1CCN(c2nc(C(=O)NCCc3ccc(Cl)c(Cl)c3)c(C(C)C)s2)CC1 [TCMDC-134836] | 1.732%
28 | CC(C)(C)c1nn(-c2ccc(Cl)cc2)c2[nH]c(=O)c(CNC3CCCC3)cc12 [TCMDC-123909] | 44.22%
29 | Oc1ccc2[nH]cc(C3CCN(CCC(c4ccccc4)c4ccccc4)CC3)c2c1 [TCMDC-139017] | -54.72%
30 | COc1ccc(CN2C(=S)N(Cc3ccccc3)C(=O)C2CC(=O)Nc2ccccc2)cc1OC (stereo not drawn) [TCMDC-123874] | 33.25%
31 | CCN(CCNS(C)(=O)=O)c1ccc(N)c(C)c1 [TCMDC-125836] | 123.9%
32 | CC1CCc2c(C(=O)N3CCc4ccccc4C3)csc2C1 (stereo not shown) [TCMDC-123624] | 13.04%
33 | CN(C)CCNC(=O)c1csc(Nc2ccc(Cl)c(Cl)c2)n1 [TCMDC-123722] | -60.24%
34 | CCCC(C)NC[C@@H](O)[C@H](Cc1ccccc1)NC(=O)c1cc(NCC)cc(N2CCCCS2(=O)=O)c1 (stereo partly shown) [TCMDC-135226] | 61.06%
35 | CC1(C)N=C(N)N=C(N)N1OCC1COc2ccccc2O1 (stereo not shown) [TCMDC-131585] | 1.956%
36 | O=C(c1ccc([N+](=O)[O-])o1)N1CCN(c2nc3c(Cl)cccc3s2)CC1 [TCMDC-124316] | 86.16%
37 | COCCNCc1cccc(-c2cc3nccc(Nc4ccc(Oc5ccccc5)cc4)c3cc2Cl)c1 [TCMDC-138461] | 14.84%
38 | C#CCOc1ccc(N2C(N)=NC(N)=NC2(C)C)cc1 [TCMDC-137471] | 11.38%
39 | CCOC(=O)c1cn(CC)c2cc(N3CCCCC3)c(F)cc2c1=O [TCMDC-124156] | 35.74%
40 | O=C(c1ccc([N+](=O)[O-])o1)N1CCN(c2ccccc2)CC1 [TCMDC-125833] | 2.332%
41 | COc1ccccc1CCNc1nccc(N[C@@H](Cc2ccccc2)C(=O)NCc2cccs2)n1 [TCMDC-134745] | 80.93%
42 | CC1CCC(NCc2ccc3c(CNC4CCC(C)CC4)c(O)ccc3c2O)CC1 (stereo not shown) [TCMDC-137587] | -63.23%
43 | c1ccc(Oc2ccc(Nc3ccnc4cc(-c5ccc(CNCCN6CCOCC6)o5)ccc34)cc2)nc1 [TCMDC-138423] | -53.28%
44 | O=C(O)C(F)(F)F.c1ccc(CNCc2cccc(-c3ccc(-c4nc5ccccc5[nH]4)s3)c2)cc1 [TCMDC-132714] | 15.98%
45 | CC(C)N1CCN(C(CN2CCN(CCCOc3cccc(F)c3)CC2)c2ccc(F)cc2)CC1 (stereo not shown) [TCMDC-135493] | 99.24%
46 | COc1ccc2ncc(F)c(CCN3CC(O)C(CNCc4ccc5c(c4)OCCO5)C3)c2n1 (stereo not drawn) [TCMDC-136518] | 55.46%
47 | COc1ccc2nc3cc(Cl)ccc3c(N)c2c1.Cl [TCMDC-125835] | 124.4%
48 | CC(C)OC(=O)c1ccc(NC(=O)N[C@@H](Cc2ccc(O)cc2)C(=O)NC2CC3CCC(C2)N3Cc2ccccc2)cc1 (stereo partly shown) [TCMDC-136164] | 71.31%
49 | Cc1c(CNCCN2CCCCC2)c(C(=O)O)c(C)n1Cc1ccc(Cl)cc1 [TCMDC-125269] | 31.51%
50 | CCc1cc2c(cc1CC)CC(NC[C@@H](O)c1ccc(O)c3[nH]c(=O)ccc13)C2 [TCMDC-138894] | -46.2%

Row | SMILES | % Inhibition
51 | COc1ccc(-c2ccc(NC(=O)c3cccc(F)c3)cc2)cc1CNC(C)C [TCMDC-132529] | -9.819%
52 | CC(C)(C)OC(=O)NCC(=O)N(Cc1ccccc1)Cc1ccccc1 [TCMDC-131954] | 1.715%
53 | CCCCCN1CCCC1CNS(=O)(=O)c1ccc(C(=O)Nc2cccc(C(F)(F)F)c2)cc1 (stereo not shown) [TCMDC-133688] | -7.266%
54 | O=C(NCC1CCN(Cc2cccc(C(F)(F)F)c2)C1)c1cc(-c2cccc(C(F)(F)F)c2)cs1 (stereo not drawn) [TCMDC-134483] | 53.9%
55 | CCNc1cc(C(=O)N[C@@H](Cc2ccccc2)[C@H](O)CNCCc2cccc(C(F)(F)F)c2)cc(N2CCCC2=O)c1 [TCMDC-134552] | -6.04%
56 | CCc1cc2c3c(N)nc(N)nc3ccc2n1C(C)(C)C [TCMDC-137306] | 29.54%
57 | CNC(=O)C1Cc2c([nH]c3c(C)cccc23)C2(N1)C(=O)Nc1ccc(OC(F)(F)F)cc12 (stereo not shown) [TCMDC-140663] | 46.7%
58 | Cc1cc(C2CCN(CCCCNC(=O)c3ccc(NC(=O)c4ccc(Cl)cc4)cc3)CC2)c(C)cc1OCc1cccnc1 [TCMDC-138318] | -16.74%
59 | Cc1nn(CC(C)C)c2sc(C(=O)N3CCN(S(=O)(=O)c4ccc(C#N)cc4)CC3)cc12 [TCMDC-125045] | 90.92%
60 | CCNc1cc(CCCC(=O)OCC)nc(Nc2ccc(C)cc2)n1 [TCMDC-134018] | -48.18%
61 | O=C(Nc1ccc2ccccc2c1)N1CCC(NCc2cccc([N+](=O)[O-])c2)CC1 [TCMDC-141278] | 22.21%
62 | CN(C)CCNC(=O)c1cccc(-c2cnc3ccc(NCc4ccc(Cl)c(Cl)c4)nn23)c1 [TCMDC-136677] | 49.91%
63 | COc1cccc(Nc2nc(C)cc(NCc3ccc(-c4c(C)noc4C)cc3)n2)c1 [TCMDC-133451] | 9.249%
64 | CN(C)Cc1ccc(-c2ccc3c(Nc4ccc(Cl)cc4F)ccnc3c2)o1 [TCMDC-138389] | 51.2%
65 | O=C(NCCCCN1CCN(c2cccc3c2OCCO3)CC1)c1ccc(NC(=O)c2cc(Cl)cc(Cl)c2)cc1 [TCMDC-138222] | -31.39%
66 | CC(=O)N(C)c1cccc(C(=O)Nc2ccc(-c3cccc(-c4nc5c(C)cccc5[nH]4)c3)cc2)c1 [TCMDC-137072] | -29.92%
67 | CC(=O)Nc1ccc(C(=O)Nc2cccc(-c3ccc(-c4nc5cc(C(F)(F)F)ccc5[nH]4)s3)c2)cn1 [TCMDC-136825] | 32.63%
68 | Cc1cc2nc(-c3ccc(C(=O)NC4CCN(Cc5ccccc5)CC4)cc3)[nH]c2cc1C [TCMDC-140428] | -59.23%
69 | Nc1cc(-c2ccc3c(N)nccc3c2)ccc1Cl [TCMDC-136895] | -23.38%
70 | Cc1cc2ncn(-c3nccc(NCc4ccc(F)cc4)n3)c2cc1C [TCMDC-135877] | 11.81%
71 | Cc1cc(=O)c(C2CCC(c3ccc(Cl)cc3)CC2)c(C)[nH]1 (stereo not shown) [TCMDC-138154] | 9.202%
72 | CCN(CC)CCNC(=O)/C(=C/C=C/c1cc2cc(Cl)c(Cl)cc2[nH]1)OC [TCMDC-139013] | -18.02%
73 | COc1ccc2nccc([C@@H](O)CN3CCC(NCc4cc5cccc(O)c5c(=O)[nH]4)CC3)c2c1 [TCMDC-141223] | 13.37%
